Experimental findings from PubChem BioAssay (NCI) are described below.

The panel holds about 83,000 compounds, 20% with a hit somewhere; the sample as a whole holds those more often.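 Cells were grown in 96-well plates and exposed to the test compound at a single concentration for 48 hours; results are reported as percent growth, with values below 10 considered active.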 Unmarked numbers belong to inactive results. Active and inactive are the calls of the source.

Test systems include SK-MEL-2 melanoma; EKVX NSCLC; SN12C renal; UO-31 renal; TK-10 renal; ACHN renal; A498 renal; CCRF-CEM leukemia; MOLT-4 leukemia; SR leukemia; RPMI-8226 leukemia; OVCAR-8 ovarian; OVCAR-5 ovarian; OVCAR-4 ovarian; SK-OV-3 ovarian; IGROV1 ovarian; OVCAR-3 ovarian; HS 578T breast; NCI/ADR-RES ovarian; CAKI-1 renal.
Common to all, as to assay: NCI-60 one-dose screen, 48 h (100 = growth as untreated, 0 = no growth, -100 = all killed)
Conditions in all cases: 10 µM unless noted

Regarding `Nc1nn2c(-c3cc4cc(Br)ccc4oc3=O)ccnc2c1N=Nc1ccc(Br)cc1`, the growth in the assay on SK-MEL-2 melanoma is 60%; in the assay on EKVX NSCLC, 25.9%; in the assay on SN12C renal it was -23.6% (active); with UO-31 renal it was 0.343% (active); in the assay on TK-10 renal, 23.4%; in the assay with ACHN renal, 10.7%. The growth was -4.21% (active) with A498 renal; 96.6% in the assay with CCRF-CEM leukemia; 83.1% in the assay on MOLT-4 leukemia; 29.7% in the assay on SR leukemia; 86.3% with RPMI-8226 leukemia; 14.5% with OVCAR-8 ovarian. Also, the growth is 11.8% in the assay with OVCAR-5 ovarian; 12.8% with OVCAR-4 ovarian; 22.4% with SK-OV-3 ovarian; -16.1% (active) with IGROV1 ovarian; 5.27% (active) with OVCAR-3 ovarian; 28.3% with HS 578T breast.

For the molecule `COc1c(B(O)O)cc(F)cc1-c1nc2ccc3[nH]ncc3c2c2c1COCC2`, the growth in the assay with SK-MEL-2 melanoma is 93.9%; with EKVX NSCLC, 75.3%; in the assay on SN12C renal, 50.3%; in the assay on UO-31 renal, 55%; with TK-10 renal, 14.2%; in the assay with ACHN renal it was 36.4%. Moreover, the growth is 106% in the assay with A498 renal; 19.1% with CCRF-CEM leukemia; 53.1% in the assay with MOLT-4 leukemia; 43.4% with SR leukemia; 31.5% in the assay with RPMI-8226 leukemia; 51.5% in the assay on OVCAR-8 ovarian. Moreover, the growth was 90.3% in the assay on OVCAR-5 ovarian; 102% in the assay on OVCAR-4 ovarian; 82.8% in the assay on SK-OV-3 ovarian; 57.8% in the assay on IGROV1 ovarian; 64.1% in the assay with OVCAR-3 ovarian; 9.63% (active) with HS 578T breast. Besides, the growth in the assay with NCI/ADR-RES ovarian was 93.9%.

With `ClC(Cn1ncc2c(Nc3cccc(Br)c3)nc(SCCN3CCOCC3)nc21)c1ccc(Br)cc1` (stereo unspecified), the growth in the assay on SK-MEL-2 melanoma was -11.9% (active); in the assay on EKVX NSCLC, 16.5%; in the assay on SN12C renal, 26.2%; with UO-31 renal, -65.7% (active); in the assay on TK-10 renal, 40.9%; in the assay on ACHN renal, 7.98% (active). In addition, the growth was 31.7% in the assay on A498 renal; -6.03% (active) in the assay with CCRF-CEM leukemia; -34.3% (active) in the assay on MOLT-4 leukemia; -26.7% (active) in the assay on SR leukemia; 1.13% (active) with RPMI-8226 leukemia; 10.2% with OVCAR-8 ovarian. Besides, the growth in the assay on OVCAR-5 ovarian was 18.1%; with OVCAR-4 ovarian it was 34.6%; in the assay on SK-OV-3 ovarian it was 19.4%; in the assay with IGROV1 ovarian it was 28.3%; in the assay with OVCAR-3 ovarian, 33.2%; in the assay with HS 578T breast, -19.9% (active). The growth with NCI/ADR-RES ovarian is 0.769% (active).

As for `O=C(Nc1ccc(-c2ccc3c(c2)NC(=O)/C3=C\c2ccc[nH]2)cc1)Nc1ccc(Cl)c(Cl)c1`, the growth in the assay with SK-MEL-2 melanoma is 88.9%; in the assay with EKVX NSCLC, 46.5%; in the assay with SN12C renal, 68.7%; in the assay on UO-31 renal, 54.9%; with TK-10 renal, 77.6%; in the assay on ACHN renal it was 53.7%. Moreover, the growth in the assay with CAKI-1 renal was 39.1%; with A498 renal it was 101%; in the assay on MOLT-4 leukemia, 33.5%; in the assay on SR leukemia, 16%; in the assay with RPMI-8226 leukemia, 41.1%; with OVCAR-8 ovarian, 55.6%. For the same molecule, the growth in the assay with OVCAR-5 ovarian was 67.9%; in the assay with OVCAR-4 ovarian, 37.6%; with SK-OV-3 ovarian it was 94.7%; in the assay with IGROV1 ovarian it was 65.7%; in the assay on OVCAR-3 ovarian, 12.9%; in the assay with HS 578T breast it was 45.9%. Further, in the assay on NCI/ADR-RES ovarian, the growth was 51.4%.

On to `O=S(=O)(c1nc(-c2ccc(Br)cc2)oc1-c1ccc(Cl)cc1)N1CCCC(O)C1` (stereo unspecified), for which the growth in the assay with SK-MEL-2 melanoma was 65.2%; in the assay on EKVX NSCLC it was 50%; with SN12C renal, -59.5% (active); in the assay with UO-31 renal, 37.4%; with TK-10 renal it was 102%; in the assay on ACHN renal, 53.8%. Also, the growth was 71.1% with CAKI-1 renal; 83.3% in the assay on A498 renal; 6.98% (active) in the assay on MOLT-4 leukemia; 37.2% in the assay with SR leukemia; 29.7% in the assay on RPMI-8226 leukemia; 87.8% in the assay on OVCAR-5 ovarian. Besides, the growth in the assay on OVCAR-4 ovarian was 43%; in the assay with SK-OV-3 ovarian, 101%; in the assay on HS 578T breast, 82.1%; in the assay on NCI/ADR-RES ovarian, 31.3%.

As for `COc1ccc(NC(=O)CSc2nnc(-c3ccc(-c4nc5ccc(Cl)cc5[nH]4)cc3)o2)cc1`, the growth with SK-MEL-2 melanoma is 39.4%; with EKVX NSCLC it was 23.3%; with SN12C renal, 6.13% (active); in the assay on UO-31 renal it was 71.4%; with TK-10 renal it was 112%; in the assay with ACHN renal it was 2.97% (active). For the same molecule, the growth was 8.1% (active) with CAKI-1 renal; 60.2% in the assay with A498 renal; 37.5% in the assay with MOLT-4 leukemia; 18.5% in the assay with SR leukemia; 46.3% in the assay with RPMI-8226 leukemia; 2.41% (active) in the assay with OVCAR-8 ovarian. Moreover, the growth was 59.8% with OVCAR-5 ovarian; 33.8% in the assay with OVCAR-4 ovarian; 55% in the assay with SK-OV-3 ovarian; 59.6% with IGROV1 ovarian; 41% in the assay with OVCAR-3 ovarian; 24.7% with HS 578T breast. The growth in the assay with NCI/ADR-RES ovarian is 48%.

For the molecule `C[C@H]1[C@@H](CC(=O)N[C@@H](Cc2coc3ccccc23)B(O)O)O[C@@H]2OC3(C)CC[C@H]4[C@H](C)CC[C@@H]1[C@@]24O3`, the growth with SK-MEL-2 melanoma is -20.7% (active); in the assay on EKVX NSCLC it was 28.2%; in the assay on SN12C renal, 6% (active); with UO-31 renal it was 12.4%; in the assay on TK-10 renal, 1.76% (active); in the assay on ACHN renal it was 6.94% (active). The growth is 44.5% in the assay with A498 renal; -0.752% (active) in the assay with CCRF-CEM leukemia; 14.2% in the assay with MOLT-4 leukemia; 29.6% in the assay with SR leukemia; -4.75% (active) in the assay on RPMI-8226 leukemia; 47.1% with OVCAR-8 ovarian. Besides, the growth in the assay with OVCAR-5 ovarian is -26.1% (active); with OVCAR-4 ovarian it was 33%; in the assay with SK-OV-3 ovarian it was 58.8%; with IGROV1 ovarian, 9.89% (active); in the assay on OVCAR-3 ovarian it was 3.84% (active); in the assay on HS 578T breast, -0.841% (active). The growth in the assay on NCI/ADR-RES ovarian was 19.5%.

`CC1=C(C(=O)OC(C)C)C(c2ccc(O)cc2)NC(=O)N1` (stereo unspecified): the growth was 96.5% with SK-MEL-2 melanoma; 96.1% in the assay on EKVX NSCLC; 106% in the assay with SN12C renal; 92.2% in the assay on UO-31 renal; 90.2% in the assay on TK-10 renal; 106% in the assay with ACHN renal. Further, the growth is 95.3% with CAKI-1 renal; 113% in the assay on A498 renal; 97.8% with MOLT-4 leukemia; 98.9% in the assay on RPMI-8226 leukemia; 108% in the assay on OVCAR-8 ovarian; 105% in the assay with OVCAR-5 ovarian. The growth with SK-OV-3 ovarian is 106%; in the assay on IGROV1 ovarian, 109%; with OVCAR-3 ovarian, 108%; in the assay with HS 578T breast, 99.8%; in the assay with NCI/ADR-RES ovarian, 99.8%.
